Hits are enriched below; roughly 7.5% of the tested compounds scored in any of these assays.
Rab9 promoter act – activators of Rab9 promoter | Huh7 Rab9 promoter-luciferase reporter, luminescence, 24 h | 320,000 tested, 2.8% active | Potency, µM (highest dose often 9.22 µM), without a hit: at the top dose activation, negative = inhibition, actives largely listed as activators; also: % of control where 0% means no effect; nearly all actives have a fitted effect of over 60% in size
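Huh7 cells stably carrying Rab9 promoter–luciferase reporter, plated 1500 cells/well, compound added after 2 h and incubated 24 h at 37 °C; luciferase luminescence then read after 10 min with detection reagent.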
KinaseGlo FLuc – blocks Kinase-Glo luciferase, a counter-screen artifact. Kinase-Glo luciferase, ATP luminescence, 8 min. Potency, µM (highest dose often 38.3 µM), for the others: top-dose activity change, negative = inhibition, usual class: inhibitors. 200,000 tested, 0.28% active; also: % is scaled to controls: 0 for no effect and ±100 for the full control effect; nearly all actives have a fitted effect of over 60% in size
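Kinase-Glo luciferase light output from ATP and luciferin was measured with 10 uM ATP, within the enzyme's linear range. Buffer: 50 mM imidazole pH 7.2, 50 mM KCl, 7 mM MgCl2, 0.01% Tween 20, 0.05% BSA; luminescence read after 8 min at ambient temperature.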
FLuc modulator – counter-screen for miR-21 project: firefly luciferase inhibitors or activators; P08659; purified FLuc, Km substrates, luminescence inhibition; Potency, µM (titrated, usually from 57.5 µM), inactives show top-dose activity change, negative = inhibition, hits mostly inhibitors; 360,000 tested, 6.9% active; AID 588342;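 also: plate controls were vehicle for no effect and reference inhibitor for full effect; nearly all actives have a fitted effect of over 55% in size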
Target sequence (P08659 whole entry, looked up): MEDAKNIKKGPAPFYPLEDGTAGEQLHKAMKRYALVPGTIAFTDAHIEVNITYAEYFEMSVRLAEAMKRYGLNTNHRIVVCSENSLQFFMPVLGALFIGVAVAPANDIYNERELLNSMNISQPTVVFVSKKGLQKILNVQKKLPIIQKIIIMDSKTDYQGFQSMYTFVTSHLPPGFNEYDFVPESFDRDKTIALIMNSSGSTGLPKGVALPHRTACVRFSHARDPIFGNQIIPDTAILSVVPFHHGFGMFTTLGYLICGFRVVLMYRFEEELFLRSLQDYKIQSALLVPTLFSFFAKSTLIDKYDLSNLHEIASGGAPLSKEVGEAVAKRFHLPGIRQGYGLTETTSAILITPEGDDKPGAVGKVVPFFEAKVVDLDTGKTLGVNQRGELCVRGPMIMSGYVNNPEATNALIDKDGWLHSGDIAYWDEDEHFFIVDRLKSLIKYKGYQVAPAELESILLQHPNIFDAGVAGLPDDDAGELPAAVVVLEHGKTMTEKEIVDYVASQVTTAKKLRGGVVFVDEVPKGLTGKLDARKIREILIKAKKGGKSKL
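Purified P. pyralis luciferase, 10 nM final, with Km-level 10 uM D-luciferin and 10 uM ATP in 50 mM Tris acetate pH 7.5, 10 mM Mg acetate, 0.01% Tween-20, 0.05% BSA; 6-point qHTS titration about 60 µM downward; luminescence read.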
ELG1 genotoxic – genotoxicity induction in ELG1-luciferase HEK293T cells | 330,000 tested, 1.3% active | Potency, µM (doses to about 46 µM), without a hit: at the highest dose activity change, positive = activation, usual class: activators | HEK293T ELG1-luciferase reporter, luminescence, 16 h; also: % of control where 0% means no effect; nearly all actives have a fitted effect of over 60% in size
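Genotoxicity was scored as increased ELG1-luciferase reporter signal, measured by ONE-Glo luminescence (30 min, room temperature). Compound or vehicle exposure of the HEK293T reporter cells lasted 16 hr at 37°C.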
NPC1 prom act – NPC1 promoter activation; Huh7 NPC1 promoter luciferase reporter, 24 h; Potency, µM (titrated, usually from 9.22 µM), inactives show top-dose activation, most hits filed as activators; 320,000 tested, 2.4% active; AID 485313; also: % of control where 0% means no effect; nearly all actives have a fitted effect of over 60% in size
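Readout is luciferase luminescence, reflecting NPC1 promoter activation in stably transfected Huh7 cells after 24 h compound exposure at 37 °C in reduced-serum medium with 10% FBS.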
SMN2 splice up – SMN2 splice variant enhancement; HEK293 SMN2-luciferase splicing reporter, luminescence, 30-36 h; Potency, µM (doses to about 46.1 µM), without a hit: at the top dose activity change, positive = activation, actives largely listed as activators; 210,000 tested, 2.8% active; also: % of control where 0% means no effect; nearly all actives have a fitted effect of over 55% in size
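qHTS luciferase splicing reporter: luminescence rises when SMN2 exon 7 is included in transfected HEK293 cells. Compound exposure lasted 30-36 h at 37C, with 4.5 mM final sodium butyrate as control, followed by a ONE-Glo read.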
* marks the source's active call; other numbers are inactive results; ? = inconclusive; nt = no result given; [ ] = another dose, or the depositor's remark. Calls follow the shape of the dose curve; as a rule, active = well fitted curve in the direction sought with a large enough effect; inconclusive = small, poorly fitted or top-dose-only effect, or another doubt; inactive = no such curve, though single readings can be large; an effect the other way counts as inactive or inconclusive. Potency is read from the fitted curve at half-maximal effect.

SMILES	Rab9 promoter act	KinaseGlo FLuc	FLuc modulator	ELG1 genotoxic	NPC1 prom act	SMN2 splice up
COc1ccc(-c2cc(C(=O)N3CCN(c4ccccc4)CC3)c3ccccc3n2)cc1OC	-2.4%	-6.7%	15.1µM*	-15.4%	-3.3%	24.7%
COc1ccc(S(=O)(=O)NCc2ccc(C(=O)NCCCN3CC(C)CC(C)C3)cc2)cc1 (stereo not given)	-3.4%	nt	2.1%	0.0%	-2.5%	nt
COC(=O)c1c(NC(=O)c2ccc(C)o2)sc2c1CCCCC2	3.55µM*	-1.7%	12µM*	10.3µM*	3.55µM*	14.1µM*
CCCc1cc(=O)n2[nH]c(NC(=O)c3ccccc3Cl)nc2n1	nt	nt	-19.2%	nt	nt	1.1%
Cc1ccc2nc(-c3ccc(Cl)c(NC(=O)c4ccc5c(c4)OCCO5)c3)oc2c1	nt	nt	10.7µM*	nt	nt	-34.4%
CN(C)S(=O)(=O)c1cccc(-c2cn3cc(Cl)ccc3n2)c1	21.1%	0.1%	?	?	24.2%	-4.8%
N#C/C(=N\Nc1ccc(F)cc1)C(=O)C1CC1	1.7%	nt	-13.2%	-2.2%	7.6%	nt
COC(=O)c1ccc(COc2cc([N+](=O)[O-])cc3cccnc23)o1	-0.8%	-3.2%	21.3µM*	-2.3%	-0.1%	nt
O=C(NCC1CCCO1)c1cc(-c2ccccc2)on1 (stereo not given)	2.51µM*	-0.5%	15.1µM*	10.3µM*	2.51µM*	35.5µM*
Cc1cc(Nc2cccc(C(=O)O)c2)n2nc(C)nc2n1	nt	nt	-4.7%	nt	nt	4.6%
O=C(OCCc1cc2ccccc2c(=O)o1)c1ccco1	-4.2%	nt	5.36µM*	3.4%	0.8%	nt
Cc1cccn2c(=O)nc(SCC(=O)c3ccc(Cl)cc3)nc12	-5.8%	nt	1.4%	?	-2.7%	nt
O=C(c1ccccc1)c1nnc(-c2ccccc2F)o1	24.0%	?	0.536µM*	16.4µM*	16.3%	26.2%
COc1cc(/C=N/n2cnnc2)ccc1OCc1ccccc1	-17.0%	-4.9%	-12.5%	3.6%	-2.7%	7.9%
Cc1ccc(NC(=O)CCn2cnc3cc(C)c(C)cc32)cc1	-0.6%	2.7%	-10.6%	-1.9%	-1.5%	-5.5%
O=C(Nc1ccc2c(c1)CCC2)c1ccccc1	0.501µM*	-10.7%	1.07µM*	2.59µM*	1.26µM*	2µM*
S=C(Nc1ccccn1)Nc1ccccc1Cl	?	0.5%	-22.5%	10.1%	6.2%	nt
COc1cccc(/C=N/NC(=O)C[n+]2ccccc2)c1OC	-2.7%	-0.3%	-0.8%	-3.0%	0.2%	-5.7%
CC(=O)Nc1ccc(SCC(=O)N2CCN(S(=O)(=O)c3ccccc3)CC2)cc1	1.2%	nt	0.1%	-5.3%	-3.7%	nt
CC1CCCN(C(=O)c2cc3c(=O)n(C)c4ccccc4c3s2)C1 (stereo not given)	nt	nt	0.2%	nt	nt	20.9%
Cc1cccc(-n2ncc3c(N4CCCc5ccccc54)ncnc32)c1	2µM*	-3.1%	5.36µM*	2.31µM*	2.82µM*	12.6µM*
O=C(NNC(=O)c1ccc(O)c(Cl)c1)c1cccc(S(=O)(=O)N2CCOCC2)c1	9.1%	nt	4.7%	0.7%	-1.6%	nt
CCOCC(=O)Nc1cc(C(=O)NCCc2ccccc2)ccc1Cl	2µM*	0.2%	-14.7%	?	1µM*	nt
Cc1cc(/C=C(\C#N)C(=O)Nc2ccccc2)c(C)n1-c1ccc(C(=O)O)cc1	-0.2%	nt	-5.5%	-3.5%	2.7%	nt
CCOC(=O)C(CC(=O)c1ccccc1)CC(=O)c1ccccc1	23.0%	nt	13.5µM*	17.3%	?	nt
SMILES	Rab9 promoter act	KinaseGlo FLuc	FLuc modulator	ELG1 genotoxic	NPC1 prom act	SMN2 splice up
Cc1cccc(C(=O)Nc2ccc3oc(-c4ccncc4)nc3c2)c1	nt	nt	-2.2%	nt	nt	-14.8%
CCN(CC)C1CCN(C(=O)c2ccc(OC3CCN(Cc4ccccn4)CC3)cc2)C1 (stereo not given)	0.2%	nt	1.2%	0.0%	4.2%	nt
C[C@H](CO)N1C[C@H](C)[C@@H](CN(C)S(=O)(=O)c2cccs2)Oc2ccc(NS(=O)(=O)c3ccccc3)cc2C1=O	nt	nt	nt	-0.5%	nt	nt
Cc1nnc(N2CCN(c3ccccc3)CC2)c2c1nnn2Cc1ccc(F)cc1	nt	nt	1.2%	nt	nt	7.3%
c1ccc(-c2nc3ccccc3o2)nc1	?	-21.0%	?	?	?	?
Cc1cccc(NC(=O)/C=C/c2ccc(Cl)cc2)n1	2.24µM*	-9.1%	1.07µM*	1.0%	3.98µM*	3.55µM*
CS(=O)(=O)c1ccc2nc(NC(=O)c3ccc(=O)[nH]c3)sc2c1	6.6%	nt	6.75µM*	5.5%	-7.2%	nt
O=C(Nc1cccc(C(=O)N2CCN(c3ccccc3F)CC2)c1)c1nsc2ccccc12	nt	nt	3.01µM*	nt	nt	nt
Cc1ccc(NC(=O)C2=C(C(=O)O)CCCC2)cc1Br	0.0%	nt	-13.6%	3.9%	-5.9%	nt
CCOC(=O)C1(Cc2ccccc2C)CCCN(C(=O)c2ccoc2)C1 (stereo not given)	27.2%	nt	?	-3.0%	3.3%	nt
O=C(Nc1cccc(-c2cn3ccccc3n2)c1)c1cccc(Cl)c1	17.6%	1.4%	2.39µM*	-4.6%	-1.2%	-21.4%
Cn1cc(Br)c(C(=O)Nc2sc3c(c2C(N)=O)CCC3)n1	17.7%	-6.9%	10.7µM*	12.1%	22.4%	40.7%
Cc1ccc2c(=O)cc(C(=O)Nc3sc4c(c3C(=O)NCC3CCCO3)CCC4)oc2c1 (stereo not given)	nt	nt	-7.5%	nt	nt	5.7%
Cc1ccccc1Nc1c(-c2ccc(N3CCOCC3)cc2)nc2ccc(Cl)cn12	nt	nt	2.39µM*	nt	nt	4.0%
O=C(c1cc(COc2c(F)cccc2F)on1)N1CCC(c2ccncc2)CC1	-30.8%	1.0%	-2.8%	-6.9%	-31.5%	nt
COc1ccccc1NC(=O)Nc1ccc2c(c1)nnn2C	3.16µM*	-7.2%	12µM*	13µM*	?	?
O=C1OC(c2ccc(F)cc2)=C/C1=C\c1ccc([N+](=O)[O-])o1	-7.0%	-4.3%	-18.8%	7.2%	-11.8%	-10.4%
Nc1ccc2nc(SCc3ccc([N+](=O)[O-])cc3)sc2c1	3.4%	-1.7%	21.3µM*	-0.4%	-6.8%	-24.9%
COc1cc(NC(=O)CCNS(=O)(=O)c2ccc3c(c2)CCN3C(=O)C2CC2)cc(OC)c1	nt	nt	-2.9%	nt	nt	nt
CN1CCN(/C=N/c2sc3c(c2C#N)CCCCC3)CC1	2.24µM*	-1.6%	12µM*	?	2.51µM*	15.8µM*
CCc1cccc2c(C(=O)COC(=O)C3=NNC(=O)CC3)c[nH]c12	-8.1%	-2.7%	-17.6%	-0.2%	-0.2%	-1.5%
COc1ccc2ccccc2c1/C=N/Nc1cccc(C(=O)O)c1	0.891µM*	nt	8.49µM*	?	1.12µM*	nt
Cc1ccc(OCc2ccc(C(=O)NN)o2)c([N+](=O)[O-])c1	-2.7%	nt	?	2.9%	8.7%	nt
Cc1nccc(-c2sc(-c3cccs3)nc2C)n1	?	nt	15.1µM*	?	-2.6%	nt
CC(C)Cc1cc(C(=O)Nc2ccc(Br)cc2)no1	?	nt	2.69µM*	?	?	nt
O=C(c1cc(-c2cccc(Cl)c2)on1)N1CCCCC1	nt	nt	21.3µM*	nt	nt	10.4%
